# Y pestis TopoI – inhibitors of Yersinia pestis topoisomerase I; AID 504884; 360,000 tested, 0.064% active; Y. pestis Topo-I cleavage product accumulation, plate reader; activity, % at 10 µM; in the data active means activity above about 50%, passing the limit was not always enough
# Mtb hypoxia inh – reduces hypoxia-regulated biosensor signal in M. tuberculosis; M. tuberculosis hypoxia-regulated fluorescent reporter, fluorescence; fluorescence inhibition, % (no concentration beside the values); 300,000 tested, 0.1% active; in the data active means fluorescence inhibition mostly above about 23%, no sharp cut-off; inactive means mostly below about 17%
# BH1578 lux ind – induces V. cholerae light production without autoinducers | V. cholerae BH1578 lux reporter, luminescence, 6 h | activation, % at 18.7 µM | 350,000 tested, 0.16% active; in the data active means activation mostly above about 9.7%, no sharp cut-off
# The depositor's hits bear a star; i = inactive; . = not tested or not shown; + = active, no number. Hits are enriched below; roughly 0.29% of the tested compounds scored in any of these assays.
SMILES,Y pestis TopoI,Mtb hypoxia inh,BH1578 lux ind
CC1CCCC(=NNC(=S)NCc2ccccc2)C1 (configuration not stated),.,2.1,.
COc1cccc(OC)c1NC(=O)Cc1nn(C)c(=O)c2ccccc12,0.7,3.1,-1.9
COc1ccc(C2CC(c3ccccc3)=NN2C(=O)COC(=O)c2cccc(S(=O)(=O)N(C)C)c2)cc1 (configuration not stated),31.3,9.4,-0.2
CNCC1Oc2c(NC(=O)Nc3ccccc3)cccc2C(=O)N(C(C)CO)CC1C (configuration not stated),.,4.2,.
CN(CC(=O)Nc1ccc(OC(F)(F)F)cc1)C(=O)c1ccc(N2CCCC2=O)cc1,6.1,29.6*,i
CN(C)c1cc(NN=Cc2ccc(Cl)cc2)nc(N(C)C)n1,.,-16.8,.
NC(=O)C1=C(c2ccccc2)c2ccccc2C1=O,1.0,15.5,42.8*
CC(C)[C@@H](N)C(=O)NN=Cc1ccc2ncccc2c1,.,-5.6,.
O=C1OCC(c2ccccc2)=C1c1ccc(S(=O)(=O)N2CCOCC2)s1,18.5,4.5,16.7*
Cc1ccc(C2=C(O)c3ccccc3C(=O)C2=O)cc1,5.5,2.1,-0.3
CC1CCCN(C(=O)CSc2nnc(-c3cccs3)o2)C1 (configuration not stated),3.8,51.2*,-4.5
CC(Sc1nnc(C(C)Oc2ccccc2F)o1)C(=O)NCc1ccc2c(c1)OCO2 (configuration not stated),11.6,11.3,-5.7
O=C(CSc1n[nH]c(-c2ccncc2)n1)Nc1ccccc1C(F)(F)F,2.0,-0.4,-0.2
COc1ccc(C(=O)NN=CC(=O)c2ccccc2)cc1,.,7.0,.
CN1CCCN=C1COC(=O)C(O)(c1ccccc1)C1CCCCC1 (configuration not stated),-3.5,.,29.2*
CCn1c(SCC(=O)NN=Cc2cc(OC)c(O)c(OC)c2)nc2ccccc21,.,7.9,.
COc1cc(C=NNC(=O)CCn2c3ccccc3c3ccccc32)ccc1O,.,18.5,.
CCOC(=O)CSc1nc(N)c(C#N)c(-c2ccc(OC)cc2)c1C#N,2.5,.,i
CCOC(=O)C1CCN(Cc2cccc(Oc3ccc(Cl)cc3)c2)CC1,15.6,21.4,-0.4
Oc1[nH]c2ccc(Br)cc2c1N=NC(=S)N1CCOCC1,-2.3,38.5*,0.4
O=C(OCc1c(F)cccc1Cl)c1cccnc1Cl,-1.9,-10.2,-0.2
COc1ccc(C=NN2CCOCC2)cc1COc1ccc(Cl)cc1,.,8.4,.
NS(=O)(=O)c1ccc(NC(=O)c2ccc(Cl)c(S(=O)(=O)NCc3ccco3)c2)cc1,-4.5,22.2*,0.8
COc1ccc(-c2nc3c(c(=O)[nH]c(=O)n3Cc3ccccc3)n2Cc2ccccc2)cc1,64.5*,1.7,-0.4
Cc1ccc(OCCn2cc(C=NNC(=O)c3ccncc3)c3ccccc32)cc1,.,10.4,.
SMILES,Y pestis TopoI,Mtb hypoxia inh,BH1578 lux ind
COc1ccc2oc(C(=O)Nc3nc(-c4ccccn4)cs3)c(C)c2c1,5.5,7.4,-2.0
CC(C)CC(=O)NN=Cc1c(N)n(C)c(=O)n(C)c1=O,.,7.9,.
Cc1ccccc1NCC(=O)c1ccc(Br)cc1,176.3*,-0.5,-5.6
COc1ccc(C(=O)CSc2nnc3ccccn23)cc1OC,-5.6,3.9,i
CCc1nnc(NS(=O)(=O)c2ccc(Nc3ccc([N+](=O)[O-])c4nonc34)cc2)s1,-6.9,39.2*,-0.3
CCCNC(=O)C1(C)CCN(Cc2ccc(OCc3ccccc3)cc2)C1 (configuration not stated),4.3,.,-5.0
CC(=O)c1c(C)n([O-])c2ccc(C)cc2[n+]1=O,8.4,64.0*,-0.3
O=S(=O)(c1ccc(NC(=S)NN=Cc2ccc(N3CCOCC3)cc2)cc1)N1CCOCC1,.,9.8,.
CN(C)N=Cc1cc(Cl)cc([N+](=O)[O-])c1O,.,8.9,.
C#CCOCCOCCOCCNc1nc(N2CCN(C(=O)C(CCCCN)n3cc(CCCC)nn3)CC2)nc(N2CCN(C(=O)C(CCCCN)n3cc(CCC(=O)O)nn3)CC2)n1 (configuration not stated),.,2.3,.
CC(OC(=O)Cn1ccccc1=O)C(=O)Nc1cc(Cl)cc(Cl)c1 (configuration not stated),9.4,4.3,-1.9
COC(=O)C(=NNc1ccccc1)N1CCCc2ccccc21,.,5.2,.
O=C(COc1ccc2c(c1)oc(=O)c1ccccc12)NCCCN1CCOCC1,-4.7,-6.2,-0.6
Cc1nc(SCC(=O)NCc2ccc3c(c2)OCO3)nc(C)c1C,-4.8,22.9*,i
COc1ccc(NC(C)C(=O)NN=Cc2ccc([N+](=O)[O-])s2)cc1 (configuration not stated),.,43.3*,.
CCCCn1c(C)cc(C)c(S(=O)(=O)c2ccccc2C)c1=O,58.8*,.,-0.8
Cc1cccc(S(=O)(=O)NC(=O)C2(C)CCN2C(=O)c2c(C)noc2C)c1 (configuration not stated),5.5,.,-0.1
C=C(C)CSc1nc(N)cc(=O)[nH]1,-2.3,.,16.7*
NC(=O)C1=CC(c2csc3ccccc23)CC(OCc2ccc(CO)cc2)O1 (configuration not stated),.,2.9,.
Cc1nc(SCc2ccc(F)cc2)c2oc3ccccc3c2n1,3.1,.,-0.7
CCC(C)NCCOc1ccc(Br)cc1 (configuration not stated),-7.7,9.9,1.6
CCc1cc(C(=O)c2ccc(OC)cc2)c(N)s1,0.9,-2.1,0.0
COc1ccc(NC(=O)c2cc(S(=O)(=O)N3CCCCC3)c[nH]2)c(OC)c1,-5.6,-3.1,-0.3
Cc1ccc(C(=O)OCC(=O)N2CCC(c3ccccc3)=N2)c(C)c1,-6.4,-7.6,i
CCOC(=O)c1nn(-c2ccc(C)cc2)cc1O,3.9,10.0,+
SMILES,Y pestis TopoI,Mtb hypoxia inh,BH1578 lux ind
Cc1ccc(OCCCC(=O)Nc2ccc(S(=O)(=O)N3CCOCC3)cc2)cc1,20.7,30.4*,i
CCOC(=O)Cc1csc(SCC(=O)Nc2cc(Cl)ccc2Oc2ccccc2)n1,67.7*,.,0.1
C=CCNC(=S)N=c1ccccn1Cc1ccccc1,.,6.1,.
O=C(CNc1ccccc1C(=O)O)c1ccccc1,-0.7,15.7,i
Cc1ccc(NCC(=O)N2CCN(S(=O)(=O)c3ccccc3)CC2)cc1F,14.6,-7.9,i
CC(=NNC(=O)CNC(=O)c1ccc2c(c1)OCO2)c1ccc2c(c1)CCCC2,.,-6.9,.
Cc1ccc(C(=O)CSc2nc(N)cc(=O)[nH]2)cc1,3.2,6.3,-0.5
CCc1ccc(OCc2n[nH]c(=S)n2Cc2ccccc2)cc1,25.5,-3.1,i
COc1cccc(OC)c1C(=O)Nc1ccc2c3c(cccc13)CC2,10.2,6.4,16.7*
C#CCOCCOCCOCCNc1nc(N2CCN(C(=O)CCCCCCCCCCNC(=O)[C@H]([C@@H](C)CC)n3cc(CCCCCN)nn3)CC2)nc(N2CCN(C(=O)CCCCCCCCCCNC(=O)[C@H]([C@@H](C)CC)n3cc(CCCCN=C(N)N)nn3)CC2)n1,104.9*,.,i
CCn1nnnc1SCC(=O)Nc1ccc2c(c1)OCCO2,2.6,.,0.3
COc1cccc(C(=O)NC2CCSC2=O)c1 (configuration not stated),8.8,5.8,i
Cc1c2ccncc2c(C)c2c1[nH]c1ccccc12,-36.7,60.0*,7.7
O=c1c([N+](=O)[O-])c(N2CCCCC2)c2ccccc2n1-c1ccccc1,2.5,-1.8,+
CC(C)(C)OC(=O)NN=Cc1ccc([N+](=O)[O-])s1,.,3.9,.
Nc1nonc1-n1nnc(C(=O)N/N=C/c2cccc(O)c2)c1CN1CCCC1,-1.4,.,30.5*
COc1ccc(C(=O)N/C(=C/c2ccc(Cl)cc2)C(=O)Nc2ccc(C(=O)O)cc2)cc1,-0.6,11.4,-0.2
O=C(NN=Cc1ccc([N+](=O)[O-])o1)c1cc2c(ccc3ccccc32)o1,.,-5.9,.

# Bioassay records from PubChem BioAssay.
